Results as given in PubChem BioAssay (NCATS).
Inconclusive results are not listed. Where a call stands in place of a potency, no number is given. Calls of active or inactive are those of the source. Unless noted, calls follow the shape of the dose curve; as a rule, active = well fitted curve in the direction sought with a large enough effect; inconclusive = small, poorly fitted or top-dose-only effect, or another doubt; inactive = no such curve, though single readings can be large; an effect the other way counts as inactive or inconclusive.

What was measured:
[1] = molecular target: Cytochrome P450 1A2 (Homo sapiens) (UniProt P05177); test: p450-cyp1a2 (AID 410; calls by dose curve; also: potency is read from the fitted curve at half-maximal effect)
Cytochrome P450 1A2 (Homo sapiens), sequence (P05177 whole entry, looked up): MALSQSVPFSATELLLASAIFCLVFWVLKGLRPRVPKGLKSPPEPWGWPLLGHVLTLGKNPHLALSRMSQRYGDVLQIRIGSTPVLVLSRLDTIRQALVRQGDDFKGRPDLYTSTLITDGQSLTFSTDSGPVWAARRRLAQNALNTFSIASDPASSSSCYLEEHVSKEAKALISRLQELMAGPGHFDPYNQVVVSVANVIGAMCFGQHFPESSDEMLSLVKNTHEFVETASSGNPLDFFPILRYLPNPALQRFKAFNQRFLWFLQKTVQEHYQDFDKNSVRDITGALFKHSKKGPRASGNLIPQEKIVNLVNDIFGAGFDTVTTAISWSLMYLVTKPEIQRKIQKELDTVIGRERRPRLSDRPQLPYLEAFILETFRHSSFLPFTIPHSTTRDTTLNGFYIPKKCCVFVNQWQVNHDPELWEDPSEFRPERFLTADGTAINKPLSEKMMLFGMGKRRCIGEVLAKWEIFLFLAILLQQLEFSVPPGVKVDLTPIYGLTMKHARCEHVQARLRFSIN
Procedure, shortened: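 Inhibition was calculated relative to 57 uM furafylline (full inhibition). The reaction used human CYP1A2 at 20nM with Luciferin-ME at its Km, 100uM, driven by an NADPH-regenerating system for 60 min at room temperature.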

[2] = molecular target: Mitogen-activated protein kinase 10 (Mus musculus) (UniProt Q61831); test: JNK3 AlphaScreen Assay (AID 530; active = well fitted curve in either direction with a large enough effect, not every such curve was filed as active;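 also: kinase came from lysate of stimulated human HepG2 cells; signal reports phosphorylation of biotinylated GST-cJun 1-79 at Ser73 with 10 µM ATP; series mostly up to about 57 µM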)
Procedure, shortened: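 Room-temperature AlphaScreen kinase assay; pre-activated HepG2 lysate as JNK3 source, biotin-GST-cJun(1-79) substrate, 10 uM ATP, compound 15 min preincubation.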

[3] = molecular target: 3',5'-cyclic-AMP phosphodiesterase 4B (Homo sapiens) (UniProt Q07343); test: qHTS Assay for Inhibitors of PDE-IV (AID 607; active = well fitted activation curve with a large enough effect in the main read-out, with a control signal flat, not every such curve was filed as active; also: potency is read from the fitted curve at half-maximal effect)
3',5'-cyclic-AMP phosphodiesterase 4B (Homo sapiens), sequence (Q07343 whole entry, looked up): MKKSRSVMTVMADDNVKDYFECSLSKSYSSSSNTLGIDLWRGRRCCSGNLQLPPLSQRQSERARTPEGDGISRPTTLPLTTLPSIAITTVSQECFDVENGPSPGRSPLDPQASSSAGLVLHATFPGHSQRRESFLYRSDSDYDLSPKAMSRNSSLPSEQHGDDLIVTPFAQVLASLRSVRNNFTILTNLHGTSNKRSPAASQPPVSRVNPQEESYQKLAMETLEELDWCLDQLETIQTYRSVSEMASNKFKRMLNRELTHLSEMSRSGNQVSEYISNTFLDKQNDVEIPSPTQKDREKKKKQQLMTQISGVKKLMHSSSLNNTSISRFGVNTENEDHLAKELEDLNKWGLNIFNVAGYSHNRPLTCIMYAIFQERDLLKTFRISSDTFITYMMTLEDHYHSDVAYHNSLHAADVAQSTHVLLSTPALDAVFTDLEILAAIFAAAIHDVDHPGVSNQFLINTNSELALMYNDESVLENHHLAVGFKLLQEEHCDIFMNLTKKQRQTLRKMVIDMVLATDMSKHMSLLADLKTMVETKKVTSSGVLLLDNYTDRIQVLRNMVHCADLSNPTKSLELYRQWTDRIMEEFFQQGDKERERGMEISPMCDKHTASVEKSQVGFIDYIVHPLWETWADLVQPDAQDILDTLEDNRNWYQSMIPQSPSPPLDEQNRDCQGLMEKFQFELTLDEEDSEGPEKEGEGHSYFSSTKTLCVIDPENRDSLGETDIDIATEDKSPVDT
Procedure, shortened: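 HEK293 ACTOne cells with CNG channel (1000/well), endogenous PDE4; membrane potential dye, compounds up to 22.9 uM final. Fluorescence Ex 535/Em 590; RO 20-1724 (100 uM final) as reference.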

[4] = molecular target: Cytochrome P450 3A4 (Homo sapiens) (UniProt P08684); test: qHTS Assay for Inhibitors and Substrates of Cytochrome P450 3A4 (AID 884); also: potency is read from the fitted curve at half-maximal effect; nearly all actives have a fitted effect of over 50% in size
Cytochrome P450 3A4 (Homo sapiens), sequence (P08684 whole entry, looked up): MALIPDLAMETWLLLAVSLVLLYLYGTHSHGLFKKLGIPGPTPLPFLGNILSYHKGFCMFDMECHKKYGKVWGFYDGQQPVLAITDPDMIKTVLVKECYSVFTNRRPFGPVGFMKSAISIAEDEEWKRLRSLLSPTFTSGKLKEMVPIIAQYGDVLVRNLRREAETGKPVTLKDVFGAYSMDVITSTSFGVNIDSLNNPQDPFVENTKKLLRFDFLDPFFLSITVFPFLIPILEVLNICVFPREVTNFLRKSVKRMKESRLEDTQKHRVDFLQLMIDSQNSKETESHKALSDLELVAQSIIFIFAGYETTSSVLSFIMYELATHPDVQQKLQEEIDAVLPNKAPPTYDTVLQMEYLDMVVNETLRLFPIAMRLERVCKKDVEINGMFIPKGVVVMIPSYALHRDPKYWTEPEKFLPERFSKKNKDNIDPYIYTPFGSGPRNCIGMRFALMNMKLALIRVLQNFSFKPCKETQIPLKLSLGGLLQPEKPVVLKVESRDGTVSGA
Procedure, shortened: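 20 nM human CYP3A4 with 25 uM Luciferin-PPXE (at KM) in 200 mM KPO4, preincubated 10 min with compound; NADPH regeneration started a 60 min RT reaction. Luciferin detected by luminescence, normalized to 57 uM ketoconazole as full inhibition.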

[5] = molecular target: Cytochrome P450 3A4 (Homo sapiens) (UniProt P08684); test: qHTS Assay for Activators of Cytochrome P450 3A4 (AID 885); also: nearly all actives have a fitted effect of over 65% in size
Procedure, shortened: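 Human CYP3A4 (20 nM) with Luciferin-PPXE at 25 uM (its KM) in 200 mM KPO4; 10 min compound preincubation, then NADPH regeneration and 60 min reaction at RT. Luciferin read by luminescence; normalized to 57 uM ketoconazole full inhibition.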

[6] = molecular target: Cytochrome P450 2D6 (Homo sapiens) (UniProt P10635); test: qHTS Assay for Inhibitors and Substrates of Cytochrome P450 2D6 (AID 891); also: potency is read from the fitted curve at half-maximal effect; nearly all actives have a fitted effect of over 60% in size
Cytochrome P450 2D6 (Homo sapiens), sequence (P10635 whole entry, looked up): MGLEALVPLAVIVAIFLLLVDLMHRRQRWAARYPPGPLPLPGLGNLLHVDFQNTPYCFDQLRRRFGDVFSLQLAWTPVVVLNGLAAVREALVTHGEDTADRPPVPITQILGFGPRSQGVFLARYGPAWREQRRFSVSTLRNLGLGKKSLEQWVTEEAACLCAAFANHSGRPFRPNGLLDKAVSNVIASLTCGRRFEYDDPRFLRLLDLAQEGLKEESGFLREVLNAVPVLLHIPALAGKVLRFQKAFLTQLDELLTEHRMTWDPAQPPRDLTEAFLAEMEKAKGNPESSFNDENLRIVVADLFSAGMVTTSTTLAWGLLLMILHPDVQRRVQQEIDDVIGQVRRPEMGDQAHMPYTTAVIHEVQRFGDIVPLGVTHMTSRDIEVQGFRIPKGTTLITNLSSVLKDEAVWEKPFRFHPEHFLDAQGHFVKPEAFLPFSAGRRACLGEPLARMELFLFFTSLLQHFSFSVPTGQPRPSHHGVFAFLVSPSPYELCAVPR
Procedure, shortened: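 Human CYP2D6 (5 nM) with 30 uM Luciferin-ME EGE (at Km) in 100 mM KPO4, compound preincubated 10 min, then NADPH regeneration system for 60 min at room temperature. Luciferin read by luminescence; normalized to 1.43 uM quinidine.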

[7] = molecular target: Cytochrome P450 2C19 (Homo sapiens) (UniProt P33261); test: qHTS Assay for Inhibitors and Substrates of Cytochrome P450 2C19 (AID 899); also: potency is read from the fitted curve at half-maximal effect; nearly all actives have a fitted effect of over 60% in size
Cytochrome P450 2C19 (Homo sapiens), sequence (P33261 whole entry, looked up): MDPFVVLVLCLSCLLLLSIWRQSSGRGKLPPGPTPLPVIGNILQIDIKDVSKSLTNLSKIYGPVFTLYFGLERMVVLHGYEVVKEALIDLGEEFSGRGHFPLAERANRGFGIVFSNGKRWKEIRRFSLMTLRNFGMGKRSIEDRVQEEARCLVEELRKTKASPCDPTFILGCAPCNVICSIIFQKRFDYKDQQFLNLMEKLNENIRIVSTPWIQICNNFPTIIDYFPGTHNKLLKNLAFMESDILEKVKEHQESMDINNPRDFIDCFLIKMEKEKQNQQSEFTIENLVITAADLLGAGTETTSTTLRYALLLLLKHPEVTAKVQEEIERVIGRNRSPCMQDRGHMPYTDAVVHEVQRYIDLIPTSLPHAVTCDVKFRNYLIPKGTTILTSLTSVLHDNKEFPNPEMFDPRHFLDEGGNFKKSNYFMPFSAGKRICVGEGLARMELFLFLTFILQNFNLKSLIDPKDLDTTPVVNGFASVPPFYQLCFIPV
Procedure, shortened: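 5nM enzyme + 10uM Luciferin-H EGE (=KM), 50mM KPO4; cpd pin-transferred, 10 min 37C; NADPH regen, 60 min 37C; stopped w/ luciferin detection reagent, 20 min; luminescence. Normalized to 57uM ketoconazole (AC100).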

SMILES | Potency [1] | Potency [2] | Potency [3] | Potency [4] | Potency [5] | Potency [6] | Potency [7]
CCC[C@@H]1C[C@@]1(CCC)C(NC(=O)c1cccs1)c1ccc(Cl)cc1 (stereo partly specified) | 10 µM (active) | inactive | inactive | 6.31 µM (active) | inactive |  | 
COC(=O)[C@@]1(Cc2ccc(F)cc2)[C@H]2c3cc(C(=O)N4CCCC4)n(Cc4c(CO)[nH]cc(C)c4=O)c3C[C@H]2CN1C(=O)c1ccccc1 | 20 µM (active) | inactive | inactive | 2 µM (active) | inactive |  | 
CCCc1cc2c(n1CCc1ccc(Cl)cc1)C(C)C1CN(C(=O)c3ccccc3)C(C)(C(=O)OC)C21 (stereo unspecified) | 25.1 µM (active) | inactive | inactive | 5.01 µM (active) | inactive | 5.01 µM (active) | 6.31 µM (active)
Cc1ccc(CNC(=O)[C@H]2C[C@@H]2[C@H](NP(=O)(c2ccccc2)c2ccccc2)c2ccccc2)c(F)c1F | inactive | inactive | inactive | 0.316 µM (active) | inactive |  | 
C[C@@H](C(=O)Nc1ccc2ccccc2c1)[C@H]1C[C@]1(C)[C@H](NS(=O)(=O)c1ccc2ccccc2c1)c1ccccc1 | inactive | inactive | inactive | 7.94 µM (active) | inactive | 3.16 µM (active) | 0.251 µM (active)
C=C1C(=O)C=C2CN(C(=O)c3ccccc3)[C@@](Cc3ccc(OC)cc3)(C(=O)OC)[C@@H]12 | 15.8 µM (active) | inactive | 1.58 µM (active) | 1.58 µM (active) | inactive |  | 
C[C@@H](C(=O)NCCF)[C@H]1C[C@]1(C)[C@H](NC(=O)OCc1ccccc1)c1ccccc1 | 15.8 µM (active) | inactive | inactive | 3.98 µM (active) | inactive | 6.31 µM (active) | 1.26 µM (active)
Cc1nn(C)c(Cl)c1S(=O)(=O)N[C@@H](c1ccccc1)[C@]1(C)C[C@H]1[C@@H](C)C(=O)Nc1ccc2ccccc2c1 | 5.01 µM (active) | inactive | inactive | 1.26 µM (active) | inactive |  | 
CC1(C)C(=O)C(c2ccccc2)=C2CN3C(=O)N(CCc4ccccc4)C(=O)C3(Cc3ccc(F)cc3)C=C21 (stereo unspecified) | 15.8 µM (active) | inactive | inactive | 3.16 µM (active) | inactive |  | 
CCCC[C@H]1C[C@@H]1[C@@H]1N(P(=O)(c2ccccc2)c2ccccc2)C[C@@](O)(c2ccccc2)CC12CC2 | inactive | inactive | inactive | 2 µM (active) | inactive |  | 
COC(=O)[C@@]1(Cc2ccc(F)cc2)[C@@H]2C(=CC(=O)[C@H]2CC(=O)C(=O)N2CCCC2)CN1C(=O)c1ccccc1 | inactive | inactive | inactive |  | inactive |  | 
C[C@@H](C(=O)NCc1ccc(S(C)(=O)=O)cc1)[C@H]1C[C@]1(C)[C@H](NC(=O)OCc1ccccc1)c1ccccc1 | 12.6 µM (active) | inactive | inactive | 3.16 µM (active) | inactive | 0.398 µM (active) | 
COC(=O)[C@H]1C[C@@H]1[C@H](NC(=O)c1cccnc1)c1ccccc1 | 12.6 µM (active) | inactive | inactive | 5.01 µM (active) | inactive |  | 
COC(=O)[C@@]1(Cc2ccccc2)[C@H]2c3cc(C(=O)N4CCCC4)n(Cc4ccc(C)o4)c3C[C@H]2CN1C(=O)c1ccccc1 | 12.6 µM (active) | inactive | inactive | 2 µM (active) | inactive |  | 2.51 µM (active)
CCCc1cc2c(n1Cc1ccc(OC)cc1)C(C)C1CN(C(=O)c3ccccc3)C(C)(C(=O)OC)C21 (stereo unspecified) | 15.8 µM (active) | inactive | inactive | 3.16 µM (active) | inactive |  | 
Cc1c2c(nc3ccccc13)-c1cccc(=O)n1C2 | 0.1 µM (active) | inactive | inactive |  | inactive |  | 
Cc1cc(CNC(=O)[C@@H]2C[C@H]2[C@@H](NP(=O)(c2ccccc2)c2ccccc2)c2ccccc2)nn1C | inactive | inactive | inactive | 0.398 µM (active) | inactive |  | 
CNC(=O)[C@H](C)[C@@H]1C[C@@]1(C)[C@@H](NC(=O)OCc1ccccc1)c1ccccc1 | 20 µM (active) | inactive | inactive | 2.51 µM (active) | inactive | 3.16 µM (active) | 0.631 µM (active)
COC(=O)[C@@]1(Cc2ccc(OC)cc2)[C@H]2c3cc(C(=O)N4CCCC4)n(CCn4cc([N+](=O)[O-])nc4C)c3C[C@H]2CN1C(=O)c1ccccc1 | inactive | inactive | inactive | 3.98 µM (active) | inactive |  | 
O=C(NCCc1c[nH]c2ccccc12)[C@@H]1C[C@H]1[C@@H](NP(=O)(c1ccccc1)c1ccccc1)c1ccccc1 | 15.8 µM (active) | inactive | inactive | 1.26 µM (active) | inactive |  | 6.31 µM (active)
C[C@@H](C(=O)Nc1ccc2ccccc2c1)[C@@H]1C[C@@]1(C)[C@@H](NC(=O)c1ccncc1Cl)c1ccccc1 | 25.1 µM (active) | inactive | inactive |  | inactive |  | 
C[C@H]1C2=C3C(CC[C@H]4C(OCc5ccc(F)cc5C(F)(F)F)OC[C@](C)([C@@H]34)N(C(=O)OC(C)(C)C)C2)C(CO)C1CO (stereo partly specified) | 15.8 µM (active) | inactive | inactive |  | inactive |  | 
C[C@H](CO)NC(=O)[C@@H]1C[C@H]1[C@@H](NP(=O)(c1ccccc1)c1ccccc1)c1ccccc1 | inactive | inactive | inactive |  | inactive |  | 
C[C@@H](C(=O)Nc1ccc2ccccc2c1)[C@H]1C[C@]1(C)[C@H](NS(=O)(=O)c1ccc(-c2ccccc2)cc1)c1ccccc1 | 15.8 µM (active) | inactive | inactive |  | inactive | 2 µM (active) | 

SMILES | Potency [1] | Potency [2] | Potency [3] | Potency [4] | Potency [5] | Potency [6] | Potency [7]
COC(=O)C1CC1C(NC(=O)[C@H]1CCCCN1)c1ccccc1 (stereo partly specified) | inactive | inactive | inactive |  | inactive |  | 
COC(=O)C1(Cc2ccccc2)C=C2C(=C(C)C(=O)C2C)CN1 (stereo unspecified) | 10 µM (active) | inactive | inactive |  | inactive |  | 
CC1=C(C(=O)OCc2ccccc2)C(c2ccc([N+](=O)[O-])cc2)NC(=O)N1CCCCCC(=O)O (stereo unspecified) | 15.8 µM (active) | inactive | inactive |  | inactive |  | 
C[C@@]1(C(NC(=O)c2cccs2)c2ccc(-c3ccccc3)cc2)C[C@H]1C1CCCCC1 (stereo partly specified) | inactive | inactive | inactive |  | inactive |  | 
CC[C@H]1C2=C3C(CC[C@H]4C(OCc5ccc(F)cc5C(F)(F)F)OC[C@](C)([C@@H]34)N(C(=O)OC(C)(C)C)C2)C2COC(=O)OCC21 (stereo partly specified) | inactive | inactive | inactive |  | inactive |  | 
CCCCCC1=C2CNC(CCC)(C(=O)OC)C=C2C(C)C1=O (stereo unspecified) | 31.6 µM (active) | inactive | inactive |  | inactive |  | 
COC(=O)C1(C)C=C2C(=C(c3ccccc3)C(=O)C2C)CN1 (stereo unspecified) | 15.8 µM (active) | inactive | inactive |  | inactive |  | 
C[C@@H](C(=O)Cc1ccc2ccccc2c1)[C@@H]1C[C@@]1(C)[C@@H](NP(=O)(c1ccccc1)c1ccccc1)c1ccccc1 | 10 µM (active) | inactive | inactive |  | inactive |  | 
C[C@@H](C(=O)NCc1nc2ccccc2[nH]1)[C@@H]1C[C@@]1(C)[C@@H](NC(=O)OCc1ccccc1)c1ccccc1 | 12.6 µM (active) | inactive | inactive |  | inactive |  | 
COCC1C2CC[C@H]3C(OCc4ccc(F)cc4C(F)(F)F)OC[C@]4(C)[C@H]3C2=C(CN4C(=O)OC(C)(C)C)[C@H](C)C1COC (stereo partly specified) | 31.6 µM (active) | inactive | inactive |  | inactive |  | 
COC(=O)[C@@H]1C[C@H]1[C@@H](NC(=O)c1cc(C)nn1C)c1ccccc1 | 15.8 µM (active) | inactive | inactive |  | inactive |  | 
O=C(NCc1cc(F)cc2c1OCCO2)[C@H]1C[C@@H]1[C@H](NP(=O)(c1ccccc1)c1ccccc1)c1ccccc1 | 15.8 µM (active) | inactive | inactive |  | inactive |  | 
CCC[C@@H]1C[C@@]1(CCC)C(NC(=O)c1ccco1)c1ccc(Cl)cc1 (stereo partly specified) | 25.1 µM (active) | inactive | inactive |  | inactive | 3.98 µM (active) | 3.16 µM (active)
CCc1c2c(nc3cccc(C(C)C)c13)-c1cccc(=O)n1C2 | 0.501 µM (active) | inactive | inactive |  | inactive |  | 
CC[C@H]1C2=C3C(CC[C@H]4C(OCc5ccc(F)cc5C(F)(F)F)OC[C@](C)([C@@H]34)N(C(=O)OC(C)(C)C)C2)C(COC)C1COC (stereo partly specified) | inactive | inactive | inactive |  | inactive |  | 
C[C@@H](C(=O)NCc1ccc(S(C)(=O)=O)cc1)[C@@H]1C[C@@]1(C)[C@@H](NC(=O)OCc1ccccc1)c1ccccc1 | 15.8 µM (active) | inactive | inactive |  | inactive |  | 1.26 µM (active)
CC(C)c1cccc2nc3c(c([Si](C)(C)C)c12)Cn1c-3cccc1=O | 15.8 µM (active) | inactive | inactive |  | inactive |  | 
C[C@@H](C(=O)O)[C@H]1C[C@]1(C)[C@H](NC(=O)OCc1ccccc1)c1ccccc1 | inactive | inactive | inactive |  | inactive |  | 7.94 µM (active)
COC(=O)[C@H]1C[C@@H]1[C@H](NC(=O)Oc1ccc(F)cc1)c1ccccc1 | 1 µM (active) | inactive | inactive |  | inactive |  | 
COC(=O)C1(CC(C)C)C=C2C(=C(C(C)C)C(=O)C2C)CN1 (stereo unspecified) | 15.8 µM (active) | inactive | inactive |  | inactive |  | 
C[C@@]1(C(NC(=O)Cc2ccccc2)c2ccc(-c3ccccc3)cc2)C[C@H]1C1CCCCC1 (stereo partly specified) | inactive | inactive | inactive |  | inactive |  | 
COC(=O)C1CC1C(NC(=O)[C@@H]1CCCN1)c1ccccc1 (stereo partly specified) | 15.8 µM (active) | inactive | inactive |  | inactive |  | 
C#CCCCC(=S)Nc1ccccc1 | 12.6 µM (active) | inactive | inactive |  | inactive |  | 
COC(=O)[C@H]1C[C@@H]1[C@H](NC(=O)c1cc(C)on1)c1ccccc1 | 15.8 µM (active) | inactive | inactive |  | inactive |  | 
